“And” between values parts separate entries of the source, which are not always exact repeats. Equal entries are not always repeated. Records with an inconclusive call do not appear. More than one record can exist for a structure, and the calls need not agree. The source made the active and inactive calls. Unless noted, calls come from the whole dose curve; as a rule, active = well fitted curve in the direction sought with a large enough effect in the repeat runs; inconclusive = weak or mixed curves; inactive = no such curve, though single readings can be large; an effect the other way counts as inactive or inconclusive.
Columns and labels:
[1] = biological target: Nuclear receptor subfamily 1 group I member 3 (Homo sapiens) (UniProt Q14994); assay: qHTS assay to identify small molecule antagonists of the constitutive androstane receptor (CAR) signaling pathway (AID 1224838);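 note: HepG2 cells stably expressing hCAR with CYP2B6 luciferase reporter stimulated by CITCO; nearly all actives have a fitted effect of over 40% in size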; note: potency is the fitted concentration of half-maximal effect
Sequence of Nuclear receptor subfamily 1 group I member 3 (Homo sapiens) (Q14994 whole entry, looked up): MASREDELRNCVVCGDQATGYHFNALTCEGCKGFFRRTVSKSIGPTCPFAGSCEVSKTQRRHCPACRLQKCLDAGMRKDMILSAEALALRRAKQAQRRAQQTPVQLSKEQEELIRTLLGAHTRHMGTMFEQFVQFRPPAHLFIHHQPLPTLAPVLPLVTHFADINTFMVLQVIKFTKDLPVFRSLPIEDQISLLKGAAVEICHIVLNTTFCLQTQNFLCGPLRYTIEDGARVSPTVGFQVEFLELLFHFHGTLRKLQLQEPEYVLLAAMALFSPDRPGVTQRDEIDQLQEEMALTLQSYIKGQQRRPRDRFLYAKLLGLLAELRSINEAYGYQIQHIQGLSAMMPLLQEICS
In short: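 HepG2-CYP2B6-hCAR cells; 4 h pre-incubation; cpd (15 conc) + CITCO 50 nM final; 24 h, 37 C/5% CO2; ONE-Glo, luminescence.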

[2] = biological target: Nuclear receptor subfamily 1 group I member 3 (Homo sapiens) (UniProt Q14994); assay: qHTS assay to identify small molecule agonists of the constitutive androstane receptor (CAR) signaling pathway (AID 1224839); note: nearly all actives have a fitted effect of over 15% in size; note: potency is the fitted concentration of half-maximal effect;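 for activation: HepG2 cells stably carrying human CAR and a CYP2B6 luciferase reporter; series mostly up to about 92 µM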
In short: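 Luminescence read-out (ONE-Glo, 30 min, room temperature) from double-stable HepG2-CYP2B6-hCAR cells exposed 24 h to 15-point compound series in presence of 0.75 uM PK11195 final.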

[3] = qHTS assay to identify small molecule antagonists of the estrogen related receptor signaling pathway with the pleiotropic PPARgamma coactivator (PGC) from Tox21 10K library - cell viability counter screen (AID 1224840; active = well fitted cell-killing curve with a large enough effect in the repeat runs, not every such curve was filed as active; note: nearly all actives have a fitted effect of over 40% in size)
In short: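 PGC/ERR cells, 2,000/well; 6 h pre-incubation 37 C/5% CO2; cpd in DMSO via pin tool; 17.5 h 37 C; CellTiter-Fluor, 30 min; fluorescence.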

[4] = qHTS assay to identify small molecule antagonists of the estrogen related receptor signaling pathway with the pleiotropic PPARgamma coactivator (PGC) from Tox21 10K library (AID 1224841; call rule not given here; note: series mostly up to about 92 µM; actives are mostly falling curves and most rising ones were filed inactive; nearly all actives have a fitted effect of over 50% in size)
In short: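 PGC/ERR cell line, 2,000 cells/well; 6 h pre-incubation 37 C/5% CO2; compounds (DMSO) pinned in; 18 h, 37 C; One-Glo, 30 min RT; luminescence.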

[5] = qHTS assay to identify small molecule agonists of the estrogen related receptor signaling pathway with the pleiotropic PPARgamma coactivator (PGC) from Tox21 10K library (AID 1224842); note: nearly all actives have a fitted effect of over 15% in size
In short: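 Luminescence from One-Glo (30 min, room temperature) measured after PGC/ERR cells had 18 h at 37 C with pinned compound (23 nL in DMSO). Cells had been seeded at 2,000 per well and pre-incubated 6 h.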

[6] = qHTS assay to identify small molecule agonists of the hypoxia (HIF-1) signaling pathway - cell viability counter screen (AID 1224844; calls by dose curve; note: nearly all actives have a fitted effect of over 50% in size)
In short: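 ME-180 HRE-bla cells, 2,000/well, 0.5% dialyzed FBS; 5 hr settle, 17 hr compound at 37C/5% CO2; CCF4-AM reporter read first, then CellTiter-Glo luminescence after 30 min RT.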

[7] = qHTS assay to identify small molecule agonists of H2AX (AID 1224845; active = well fitted activation curve with a large enough effect in the signal ratio in the repeat runs, not every such curve was filed as active; the % refers to the signal ratio)
In short: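 Phospho-H2AX Ser139 measured by HTRF (ex 320 nm; em 665 and 620 nm) after 24 hr antibody incubation. Compounds, 15 concentrations, 0.76% DMSO, were applied to CHO-K1 cells for 3hr at 37C before lysis.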

[8] = qHTS assay to identify small molecule agonists of the hypoxia (HIF-1) signaling pathway (AID 1224846; active = well fitted activation curve with a large enough effect in the signal ratio in the repeat runs, not every such curve was filed as active; the % refers to the signal ratio)
In short: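 Cell line: CellSensor HRE-bla ME-180; 2,000 cells/well; 0.5% dialyzed FBS; 5 h preincubation; DMSO compound pin transfer; 17 h, 37C, 5% CO2; CCF4-AM added; bla FRET signal scored for activation.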

[9] = qHTS assay to identify small molecule agonists of H2AX - cell viability counter screen (AID 1224847; calls by dose curve;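 note: wild-type CHO-K1 cells; top concentration of the series differs between compounds; nearly all actives have a fitted effect of over 30% in size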)
In short: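 CHO-K1 wt, 1000 cells/well, o/n 37C; cpds 15 conc, 3 h 37C, 0.76% DMSO; CellTiter-Glo, 30 min RT, luminescence.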

[10] = biological target: Thyrotropin receptor (Homo sapiens) (UniProt P16473); assay: qHTS assay to identify small molecule agonists of the thyroid stimulating hormone receptor (TSHR) signaling pathway (AID 1224843; calls by dose curve; note: nearly all actives have a fitted effect of over 45% in size; note: potency is the fitted concentration of half-maximal effect)
Sequence of Thyrotropin receptor (Homo sapiens) (P16473 whole entry, looked up): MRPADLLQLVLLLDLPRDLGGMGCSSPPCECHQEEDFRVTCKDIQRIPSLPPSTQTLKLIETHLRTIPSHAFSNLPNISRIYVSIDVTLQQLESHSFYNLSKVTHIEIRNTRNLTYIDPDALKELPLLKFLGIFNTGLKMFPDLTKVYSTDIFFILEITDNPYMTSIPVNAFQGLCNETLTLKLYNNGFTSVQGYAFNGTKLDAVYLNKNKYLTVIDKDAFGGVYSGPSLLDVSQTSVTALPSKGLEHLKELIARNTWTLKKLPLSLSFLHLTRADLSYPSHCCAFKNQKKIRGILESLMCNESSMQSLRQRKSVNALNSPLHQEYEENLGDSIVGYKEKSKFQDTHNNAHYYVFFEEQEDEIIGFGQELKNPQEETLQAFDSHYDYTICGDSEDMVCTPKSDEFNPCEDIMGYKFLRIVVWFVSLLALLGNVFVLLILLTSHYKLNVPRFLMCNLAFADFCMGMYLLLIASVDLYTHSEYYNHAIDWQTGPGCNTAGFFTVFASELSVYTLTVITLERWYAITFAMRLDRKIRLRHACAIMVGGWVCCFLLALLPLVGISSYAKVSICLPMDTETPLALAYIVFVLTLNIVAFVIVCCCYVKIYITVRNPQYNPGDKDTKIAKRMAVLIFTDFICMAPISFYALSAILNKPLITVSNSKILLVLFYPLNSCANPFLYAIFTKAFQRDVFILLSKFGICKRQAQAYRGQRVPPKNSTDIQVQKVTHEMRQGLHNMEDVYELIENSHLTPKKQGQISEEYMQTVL
In short: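 HEK293 cells stably bearing the thyrotropin receptor were plated at 800 cells/well and challenged with compound (30 min, RT). Accumulated cAMP was quantified via cAMP-d2 competing for cryptate-tagged antibody.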

Measured: Potency

Cc1cccc(O)c1
inactive: [1] | [2] | [3] | [4] | [5] | [6] | [7] | [8] | [9]

c1ccc2c(c1)ccc1ccccc12
inactive: [1] | [2] | [3] | [4] | [5] | [6] | [7] | [8] | [9]

O=C(CC(C(=O)OC1CCCCC1)S(=O)(=O)O)OC1CCCCC1 (stereo not drawn)
inactive: [1] | [2] | [3] | [4] | [5] | [10] | [6] | [7] | [8]

CC1=C(C)S(=O)(=O)CCS1(=O)=O
active: [2] 3.01 µM
inactive: [1] | [3] | [4] | [5] | [6] | [7] | [8] | [9]

CCC(O)OCCCOC (stereo not drawn)
inactive: [1] | [2] | [3] | [4] | [5] | [6] | [7] | [8] | [9]

Fc1ccc(Br)cc1
inactive: [1] | [2] | [3] | [4] | [5] | [6] | [7] | [8]
30.9 µM (active) and inactive: [10]

O=c1[nH]nnc2ccccc12
inactive: [1] | [2] | [3] | [4] | [5] | [6] | [7] | [8] | [9]

OC[C@H]1O[C@@](CO)(O[C@H]2O[C@H](CO)[C@@H](O)[C@H](O)[C@H]2O)[C@@H](O)[C@@H]1O
inactive: [1] | [2] | [3] | [4] | [5] | [6] | [7] | [8] | [9]

ON=C1CCCCC1
inactive: [1] | [2] | [3] | [4] | [5] | [6] | [7] | [8] | [9]

CN(C)CCOCCN(C)C
inactive: [1] | [2] | [3] | [4] | [5] | [10] | [6] | [7] | [8] | [9]

Cc1occc(=O)c1O
inactive and 50.9 µM (active): [1]
inactive: [2] | [3] | [10] | [6] | [7] | [8]

CC1=CC(=O)NS(=O)(=O)O1
inactive: [2] | [3] | [10] | [6] | [7] | [8]
48.7 µM (active) and inactive: [1]

COCCCOc1ccnc(CS(=O)c2nc3ccccc3[nH]2)c1C (stereo not drawn)
active: [2] 6.83 µM
inactive: [1] | [3] | [4] | [5] | [10] | [6] | [7] | [8] | [9]

O=C=NCCCCCCN=C=O
23.8 µM (active) and inactive: [1]
inactive: [2] | [3] | [10] | [6] | [7] | [8] | [9]

CCCCCCOCCO
inactive: [1] | [2] | [3] | [6] | [7] | [8]

CCOC(=O)NNc1nncc2ccccc12
inactive: [1] | [2] | [3] | [6] | [7] | [8] | [9]

CC1CCC(C(C)C)C(O)C1 (stereo not drawn)
inactive: [1] | [2] | [3] | [10] | [6] | [7] | [8] | [9]

CCCCCCCC(=O)OC
inactive: [1] | [2] | [3] | [6] | [7] | [8] | [9]

CCc1ccc(CCOc2ccc(CC3SC(=O)NC3=O)cc2)nc1 (stereo not drawn)
inactive: [1] | [2] | [3] | [6] | [7] | [8]

C[Si](O[Si](C)(C)C)O[Si](C)(C)C
inactive: [1] | [2] | [3] | [10] | [6] | [7] | [8] | [9]

O=[N+]([O-])c1ccc(/C=C/c2ccc([N+](=O)[O-])cc2S(=O)(=O)O)c(S(=O)(=O)O)c1
inactive: [1] | [2] | [3] | [6] | [8] | [9]

CCCCCC(N)=O
inactive: [1] | [2] | [3] | [6] | [7] | [8] | [9]

O=C(O)CC(C(=O)O)C(CC(=O)O)C(=O)O (stereo not drawn)
inactive: [1] | [2] | [3] | [6] | [7] | [8]
268 nM (active) and inactive: [10]

CC(=O)Nc1ccccc1
inactive: [1] | [2] | [3] | [6] | [7] | [8]

Cc1ccc(N(C)C)cc1
inactive and 27.3 µM (active): [2]
inactive: [1] | [3] | [6] | [7] | [8] | [9]
